Assay [1] in a line: Cytometric Cell-Based qHTS for Inhibitors of the mTORC1 Signaling Pathway in MEF (Tsc2-/-, p53-/-) Cells (AID 2660).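 Also: percent of cells above a phospho-rpS6 to PI ratio cutoff in each well; series mostly up to about 38 µM.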 In outline: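 Readout: Alexa-488 phospho-rpS6 (Ser235/236) intensity divided by PI intensity, thresholded against 7.5 nM rapamycin wells and reported as % positive cells. PI cell count served as the viability measure. Compound exposure was 24 hrs at 37 degree Celsius.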
For orientation: qHTS replaces the single test concentration by a dilution series.

A short description of assay [2]: High Content Imaging Cell-Based qHTS for Inhibitors of the mTORC1 Signaling Pathway in MEF (Tsc2-/-, p53-/-) Cells (AID 2666).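 Also: percent of cells scored positive for phospho-rpS6 Ser235/236 immunostaining by imaging.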 Also: potency is read from the fitted curve at half-maximal effect. In outline:
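Read-out: % positive cells per well, with thresholds from highest- and lowest-signal wells, based on phospho-rpS6 (Ser235/236) intensity normalized to Hoechst nuclear stain. Cells: Tsc2-/-, p53-/- MEFs carrying empty vector; compound 24 hrs, 37 degree Celsius.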

Assay [3] in a line: High Content Imaging Cell-Based qHTS for Inhibitors of the mTORC1 Signaling Pathway in MEF Cells (AID 2667). Also: potency is read from the fitted curve at half-maximal effect. The procedure, abridged: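 MEF (Tsc2-/-, p53-/-, WT Tsc2 re-expressed); cpd 24 h, 37 °C; PFA fix; Alexa-488 anti-p-rpS6 Ser235/236, PI, Hoechst; IN Cell imaging; Hoechst/Alexa-488 intensity ratio; % active cells, thresholds set from rapamycin and DMSO wells.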

Molecules are shown by their SMILES. Records with an inconclusive call do not appear. Entries that show only a call come without a potency. Active and inactive are the calls of the source. Calls follow the shape of the dose curve; as a rule, active = well fitted curve in the direction sought with a large enough effect; inconclusive = small, poorly fitted or top-dose-only effect, or another doubt; inactive = no such curve, though single readings can be large; an effect the other way counts as inactive or inconclusive.

In the case of `C[N+]1(C)C2CC(OC(=O)[C@H](CO)c3ccccc3)CC1C1OC12` (some centres undefined), in assay [1], the outcome was inactive. Moreover, the Potency entry in assay [2] and in assay [3] was “inactive” in each case.
As for `O=C(CCCCCN1CCN(c2ccccc2-c2ccccc2)CC1)NC1CCCc2ccccc21` (centres undefined), in assay [1], the compound was classed as inactive. In assay [2], the Potency entry was “inactive”.
On to `O=C(c1ccc(Cl)cc1)N1CCN(c2ccc([N+](=O)[O-])c3ncccc23)CC1`, for which the compound was classed as inactive in assay [1]. The Potency result in assay [2] and in assay [3] was “inactive” throughout.
As to `Clc1ccc(N2CCN(Cc3cc4ccccn4n3)CC2)cc1`, in assay [1], the outcome was inactive. Besides, the Potency result in assay [2] and in assay [3] was “inactive” in each case.
Turning to `Nc1ncnc2c1ncn2[C@@H]1O[C@H](COP(=O)(O)CP(=O)(O)OP(=O)(O)O)[C@@H](O)[C@H]1O`, in assay [1], the outcome was inactive. For the same compound, the Potency result in assay [2] and in assay [3] was “inactive” each time.
`O=C1NC(=O)/C(=C/c2ccc(-c3ccc(F)cc3O)o2)S1`: the call in assay [1] was inactive. The Potency result in assay [2] and in assay [3] was “inactive” each time.
Turning to `CSc1nc(N)c2ncn([C@@H]3O[C@H](COP(=O)(O)OP(=O)(O)OP(=O)(O)O)[C@@H](O)[C@H]3O)c2n1`, the call in assay [1] was inactive. In addition, the Potency result in assay [2] and in assay [3] was “inactive” throughout.
Turning to `Cc1cc2c(cc1Cl)N(C(=O)Nc1ccc(Oc3cccnc3C)nc1)CC2`, the call in assay [1] was inactive. In addition, the Potency entry in assay [2] is “inactive”.
Consider `CC(C)CC(NP(=O)(O)O[C@@H]1O[C@@H](C)[C@H](O)[C@@H](O)[C@H]1O)C(=O)NC(Cc1c[nH]c2ccccc12)C(=O)O` (some centres undefined), for which, in assay [1], the call was inactive. Moreover, the Potency entry in assay [2] and in assay [3] was “inactive” in each case.
For the compound `NCC1OC(O[C@H]2[C@H](O)[C@@H](OC3C(O)C(N)CC(N)C3OC3OC(CO)C(O)C(O)C3N)O[C@@H]2CO)C(N)C(O)C1O` (some centres undefined), the result in assay [1] was inactive. For the same compound, the Potency result in assay [2] and in assay [3] was “inactive” in each case.
For the compound `COc1ccc2c(c1)CCC1C2CC[C@@]2(C)C1CC[C@@H]2NCCCCCCN1C(=O)CCC1=O` (some centres undefined), in assay [1], the compound was called inactive. In addition, the Potency entry in assay [2] is “inactive”. Also, in assay [3], the Potency is 3.69 µM (active).
With `CSc1ccccc1N1CCN(CCCCCC(=O)NC2CCCc3ccccc32)CC1` (centres undefined), in assay [1], the compound was classed as inactive. Moreover, the Potency result in assay [2] is “inactive”.
With `C#C[C@]1(O)CC[C@H]2[C@@H]3CCC4=Cc5oncc5CC4(C)[C@H]3CCC21C` (some centres undefined), the outcome in assay [1] was inactive. In addition, the Potency entry in assay [2] and in assay [3] was “inactive” throughout.
Turning to `Nc1nc(Cl)nc2c1ncn2[C@@H]1O[C@H](CO)[C@@H](O)[C@H]1O`, the call in assay [1] was inactive. The Potency result in assay [2] and in assay [3] was “inactive” in each case.
In the case of `CN(C)CCCO[C@@H]1[C@H]2OC(C)(C)O[C@H]2O[C@@H]1[C@H](O)CO`, in assay [1], the compound was classed as inactive. The Potency entry in assay [2] and in assay [3] was “inactive” throughout.
`CC1OC1P(=O)(O)O` (centres undefined): in assay [1], the compound was classed as inactive. In addition, the Potency entry in assay [2] and in assay [3] was “inactive” each time.
With `O=C1NC(=O)/C(=C/c2ccc3nccnc3c2)S1`, the Potency entry in assay [2] is “inactive”.
For `NC(=S)c1ccc[n+]([C@@H]2O[C@@H](COP(=O)([O-])OP(=O)(O)OC[C@H]3O[C@@H](n4cnc5c(N)ncnc54)[C@H](OP(=O)(O)O)[C@@H]3O)C(O)C2O)c1` (some centres undefined), in assay [1], the outcome was inactive. Also, the Potency result in assay [2] and in assay [3] was “inactive” each time.
Take `NC[C@H]1O[C@@H](n2cnc3c(N)ncnc32)[C@H](O)[C@@H]1O`: the outcome in assay [1] was inactive. Also, the Potency entry in assay [2] and in assay [3] was “inactive” in each case.
With `Nc1nc(SCc2ccc([N+](=O)[O-])cc2)c2ncn([C@@H]3O[C@H](CO)[C@@H](O)[C@H]3O)c2n1`, the outcome in assay [1] was inactive. Moreover, the Potency result in assay [2] and in assay [3] was “inactive” throughout.
As for `CC(C)ON([C@@H](C(=O)NO)C(C)C)S(=O)(=O)c1ccc(-c2ccccc2)cc1`, the compound was classed as inactive in assay [1]. For the same compound, the Potency result in assay [2] is “inactive”. Besides, the Potency in assay [3] was 5.85 µM (active).
On to `CCCCC#Cc1nc(NC)c2ncn([C@@H]3O[C@H](CO)[C@@H](O)[C@H]3O)c2n1`, for which, in assay [1], the compound was called inactive. For the same compound, the Potency entry in assay [2] and in assay [3] was “inactive” each time.
With `N#C/C(=C\c1ccc(-c2cc(Cl)ccc2Cl)o1)C(=O)Nc1cccc2ncccc12`, the Potency result in assay [2] and in assay [3] was “inactive” each time.
Consider `CCOC(=O)N1CCN(/[N+]([O-])=N/Oc2ccc([N+](=O)[O-])cc2[N+](=O)[O-])CC1`, for which the Potency in assay [2] is 13.1 µM (active). Besides, the Potency entry in assay [3] was “inactive”.
Regarding `C=CC(=O)c1ccc(CCCCCC)cc1`, the call in assay [1] was inactive. The Potency result in assay [2] and in assay [3] was “inactive” each time.
In the case of `Cc1ccc(S(=O)(=O)/C=C/C#N)cc1`, the result in assay [1] was inactive. The Potency result in assay [2] and in assay [3] was “inactive” each time.
Take `CC(N)C(=O)OC(C)(C)Cc1ccc(Cl)cc1` (centres undefined): the call in assay [1] was inactive. Also, the Potency entry in assay [2] and in assay [3] was “inactive” each time.
`CCN(CC)c1ncnc2c1ncn2[C@@H]1O[C@H](COP(=O)(O)OP(=O)(O)C(Br)(Br)P(=O)(O)O)[C@@H](O)[C@H]1O`: in assay [1], the outcome was inactive. Moreover, the Potency entry in assay [2] and in assay [3] was “inactive” in each case.
Take `O=C(O)CC1CC(c2ccccc2)=NO1` (centres undefined): in assay [1], the compound was classed as inactive. In addition, the Potency result in assay [2] and in assay [3] was “inactive” each time.
Consider `CC(C)NC[C@@H](O)c1ccc(O)c(O)c1`, for which the Potency result in assay [2] and in assay [3] was “inactive” each time.
In the case of `C=CC(C)=C[C@@]1(C)SC(=O)C(C)=C1O`, in assay [1], the outcome was inactive. In addition, the Potency result in assay [2] and in assay [3] was “inactive” in each case.
`CNc1ncnc2c1ncn2[C@@H]1O[C@H](CO)[C@@H](O)[C@H]1O`: the call in assay [1] was inactive. Moreover, the Potency result in assay [2] and in assay [3] was “inactive” in each case.
Consider `COc1cc(SC)ccc1C(=O)N1CCC(Cc2ccccc2)CC1`, for which, in assay [1], the outcome was inactive. Also, the Potency result in assay [2] and in assay [3] was “inactive” throughout.
Turning to `Cc1nc2sccn2c(=O)c1CCN1CCC(=C(c2ccccc2)c2ccc(F)cc2)CC1`, in assay [1], the result was inactive. The Potency result in assay [2] and in assay [3] was “inactive” in each case.
As to `Nc1nc(Cl)nc2c1ncn2[C@@H]1O[C@H](COP(=O)(O)OP(=O)(O)OP(=O)(O)O)[C@@H](O)[C@H]1O`, in assay [1], the outcome was inactive. Also, the Potency entry in assay [2] and in assay [3] was “inactive” each time.
`O=C(c1ccc(OCCCc2cnc[nH]2)cc1)C1CC1`: in assay [1], the call was inactive. The Potency entry in assay [2] and in assay [3] was “inactive” in each case.
For the compound `CCCC1(C)C(C#N)(C#N)C1(C#N)C#N`, the Potency result in assay [2] is “inactive”. Also, the Potency in assay [3] was 2.33 µM (active).
Regarding `CCc1c(C(=O)NCCc2ccc(N3CCCCC3)cc2)[nH]c2ccc(Cl)cc12`, the compound was classed as inactive in assay [1]. Also, the Potency result in assay [2] and in assay [3] was “inactive” throughout.
For the compound `Nc1ncnc2c1ncn2[C@@H]1O[C@H](COP(=O)(O)OP(=O)(O)OP(=O)(O)OP(=O)(O)OC[C@@H]2O[C@H](n3cnc4c(N)ncnc43)[C@@H](O)[C@H]2O)[C@@H](O)[C@H]1O`, the call in assay [1] was inactive. The Potency result in assay [2] and in assay [3] was “inactive” each time.
As to `N=c1ccn2c(n1)O[C@H]1[C@H](O)[C@@H](CO)O[C@H]12`, the Potency entry in assay [2] and in assay [3] was “inactive” each time.
On to `O=[N+]([O-])c1ccc2c(c1)S(=O)(=O)C=C2`, for which the Potency entry in assay [2] was “inactive”. For the same compound, the Potency in assay [3] was 1.85 µM (active).
As for `OC[C@H]1O[C@@H](n2cnc3c(Nc4ccccc4)ncnc32)[C@H](O)[C@@H]1O`, in assay [1], the result was inactive. Also, the Potency entry in assay [2] and in assay [3] was “inactive” in each case.
On to `C=C[C@H]1CN2CC[C@@H]1C[C@@H]2[C@@H](O)c1ccnc2ccc(OC)cc12`, for which the compound was called inactive in assay [1]. The Potency result in assay [2] and in assay [3] was “inactive” throughout.
Turning to `CCCCCCCCc1ccc(-c2ccc(C(=O)O)cc2)cc1`, the result in assay [1] was inactive. The Potency entry in assay [2] and in assay [3] was “inactive” each time.
As to `NC(=O)C1=CN(C2OC(COP(=O)(O)OP(=O)(O)OC[C@H]3O[C@@H](n4cnc5c(N)ncnc54)[C@H](OP(=O)(O)O)[C@@H]3O)C(O)C2O)C=CC1` (some centres undefined), the compound was classed as inactive in assay [1]. Also, the Potency result in assay [2] and in assay [3] was “inactive” each time.
Take `NC(=S)NCCC[C@H](N)C(=O)O`: the result in assay [1] was inactive. Further, the Potency result in assay [2] and in assay [3] was “inactive” each time.
For the compound `Cn1ncc(S(=O)(=O)Cc2ccccc2)c(Br)c1=O`, the Potency entry in assay [2] is “inactive”.
Consider `CNC(=O)[C@H]1O[C@@H](n2cnc3c(NCc4ccc(N)cc4)ncnc32)[C@H](O)[C@@H]1O`, for which, in assay [1], the call was inactive. Further, the Potency entry in assay [2] and in assay [3] was “inactive” in each case.
Regarding `CN1CC(=O)N/C1=N/C(=O)Nc1cccc(Cl)c1`, the result in assay [1] was inactive. Further, the Potency entry in assay [2] and in assay [3] was “inactive” each time.
Turning to `Nc1nc(Nc2ccccc2)nc2c1ncn2[C@@H]1O[C@H](CO)[C@@H](O)[C@H]1O`, the compound was called inactive in assay [1]. The Potency result in assay [2] and in assay [3] was “inactive” in each case.
For `NS(=O)(=O)C#Cc1ccccc1`, the Potency entry in assay [2] and in assay [3] was “inactive” each time.
